ADAM10 inh = inhibitors of human ADAM10; O14672; recombinant ADAM10, EDANS/DABCYL FRET peptide cleavage, 3 h; inhibition, % at 7 µM; 0.62% of 370,000 active; AID 720582;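 active = inhibition above a per-campaign cutoff equal to the mean of compounds falling between control-based bounds plus 3 SD, cut at about 20% in these data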;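 also: 0% = DMSO wells while the 100% control is not disclosed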
PLC-beta3 inh = inhibitors of human phospholipase C beta3; 0.18% of 370,000 active; inhibition, % at 12.2 µM; Q01970; Purified PLC-beta3, fluorogenic substrate, fluorescence; AID 720704; in the data active = inhibition above about 11%;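 also: 0% = median of compound wells on plate and 100% = full blocker control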
Target sequence (Q01970 whole entry, looked up): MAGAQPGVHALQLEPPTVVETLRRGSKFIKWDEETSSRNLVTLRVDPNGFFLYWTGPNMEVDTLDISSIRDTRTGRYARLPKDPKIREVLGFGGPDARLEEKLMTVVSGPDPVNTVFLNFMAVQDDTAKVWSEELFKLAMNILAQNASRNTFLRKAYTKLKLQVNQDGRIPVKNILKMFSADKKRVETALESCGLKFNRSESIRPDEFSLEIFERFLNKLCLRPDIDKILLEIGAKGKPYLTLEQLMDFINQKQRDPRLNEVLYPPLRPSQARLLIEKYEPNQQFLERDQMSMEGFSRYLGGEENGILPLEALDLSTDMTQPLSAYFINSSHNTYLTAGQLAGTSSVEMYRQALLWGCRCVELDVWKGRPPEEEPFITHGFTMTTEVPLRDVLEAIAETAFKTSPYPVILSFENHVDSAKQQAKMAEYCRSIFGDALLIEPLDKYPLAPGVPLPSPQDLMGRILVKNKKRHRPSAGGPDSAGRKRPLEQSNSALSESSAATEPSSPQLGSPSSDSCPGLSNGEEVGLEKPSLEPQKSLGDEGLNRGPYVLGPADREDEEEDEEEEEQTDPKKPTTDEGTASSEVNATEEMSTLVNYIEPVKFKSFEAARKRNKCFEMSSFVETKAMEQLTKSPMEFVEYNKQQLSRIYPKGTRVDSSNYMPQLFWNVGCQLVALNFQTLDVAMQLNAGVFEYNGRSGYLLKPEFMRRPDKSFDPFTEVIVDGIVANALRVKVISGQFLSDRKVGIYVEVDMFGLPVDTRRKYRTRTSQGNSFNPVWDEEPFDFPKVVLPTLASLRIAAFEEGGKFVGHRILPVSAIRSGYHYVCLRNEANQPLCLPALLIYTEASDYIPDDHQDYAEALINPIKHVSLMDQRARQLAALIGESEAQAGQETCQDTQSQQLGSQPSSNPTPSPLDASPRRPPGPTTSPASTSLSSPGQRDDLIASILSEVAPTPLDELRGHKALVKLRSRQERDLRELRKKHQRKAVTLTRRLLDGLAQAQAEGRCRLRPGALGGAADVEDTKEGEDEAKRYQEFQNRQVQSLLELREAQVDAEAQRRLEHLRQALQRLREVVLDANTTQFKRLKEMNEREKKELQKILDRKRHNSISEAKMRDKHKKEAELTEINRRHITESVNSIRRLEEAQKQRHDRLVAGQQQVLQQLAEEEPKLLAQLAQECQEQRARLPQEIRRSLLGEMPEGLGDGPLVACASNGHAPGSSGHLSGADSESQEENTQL
KLK7 zymogen act = activators of human kallikrein-7 zymogen. purified proKLK7, EDANS-DABCYL substrate fluorescence; 100% is mature enzyme control, 0% vehicle. activation, % at 7 µM. 0.9% of 370,000 active. AID 652039;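 active = activation above the mean of all tested compounds plus 3 SD, computed per campaign excluding outliers beyond control limits, cut at about 13% in these data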
PLC-gamma1 inh = blocks human PLC-gamma1 enzyme activity | 0.84% of 370,000 active | purified PLC-gamma1, fluorogenic substrate, fluorescence | P19174 | inhibition, % at 12.2 µM | AID 720700; in the data active = inhibition above about 9.5%
ADAM17 inh = inhibits human ADAM17. P78536. recombinant ADAM17, EDANS/DABCYL FRET peptide cleavage. inhibition, % at 6.95 µM. 0.83% of 370,000 active. AID 720648;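 active = inhibition above the mean of compounds lying between control limits plus 3 SD, set per campaign, cut at about 8.5% in these data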;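 also: 0% = DMSO-only wells as the low control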
proKLK7 act conf = proKLK7 activation, confirmation | 68% of 3,200 active | activation, % at 7 µM | purified proKLK7, EDANS-DABCYL substrate fluorescence; scaled: vehicle 0, mature enzyme 100 | shares compounds with KLK7 zymogen act;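 active = activation, as change over the incubation, above the mean of all tested compounds plus 3 SD, cut at about 13% in these data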
EDANS-DABCYL int = counter-screen for kallikrein-7 activators: EDANS-DABCYL optical interference. shares compounds with KLK7 zymogen act. EDANS-DABCYL substrate fluorescence interference, no enzyme, 4 h; solvent 0%, active enzyme control 100%. activation, % at 7 µM. 80% of 3,200 active. AID 686952;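 active = activation above the all-compound mean plus 3 SD, ignoring values outside control-based bounds, cut at about 4.8% in these data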;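 also: value is the 4 h activation minus the activation read at time zero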
Numbers without * were called inactive. Only some compounds are listed: those with a hit (about 2.9% of all), similar ones and a draw of the others.

Results for COc1cc(Cn2c3ccc(NC(=O)CCc4ccccc4)cc3c(=O)n2C)ccc1F ?
ADAM10 inh: inactive; PLC-beta3 inh: -253.8; KLK7 zymogen act: 9.9; PLC-gamma1 inh: -199.8; ADAM17 inh: -293.6

What do the screens show for `CCn1c(SCC(=O)Nc2cccc3ccccc23)nnc1-c1cccs1`?
ADAM10 inh: 3.8; PLC-beta3 inh: -8.1; KLK7 zymogen act: 0.3; PLC-gamma1 inh: 2.4; ADAM17 inh: 2.3

How did Cc1sc(-c2ccncc2)nc1OC(=O)c1ccccc1 do in these assays?
ADAM10 inh: -19.8; PLC-beta3 inh: -255.9; KLK7 zymogen act: 19.1*; PLC-gamma1 inh: -231.9; ADAM17 inh: 3.2; proKLK7 act conf: 33.8*; EDANS-DABCYL int: 28.9*

What do the screens show for `CCn1cc(C(=O)OC)c(=O)c2cc(S(=O)(=O)N(C)C3CCCCC3)ccc21`?
ADAM10 inh: -7.2; PLC-beta3 inh: -4.0; KLK7 zymogen act: 0.0; PLC-gamma1 inh: -2.0; ADAM17 inh: -6.0

Results for CNc1cncc(-c2ccoc2)n1 ?
ADAM10 inh: inactive; PLC-beta3 inh: -415.3; KLK7 zymogen act: 20.3*; PLC-gamma1 inh: -338.9; ADAM17 inh: inactive; proKLK7 act conf: 28.1*; EDANS-DABCYL int: 30.4*

What do the screens show for `O=C(Cc1ccccc1)NCC(=O)OCc1ccc([N+](=O)[O-])cc1`?
ADAM10 inh: 5.2; PLC-beta3 inh: 3.9; KLK7 zymogen act: 0.3; PLC-gamma1 inh: 0.9; ADAM17 inh: 5.0

How did O=C(Nc1ccc(F)cc1)OCc1cn(Cc2cccc(F)c2F)nn1 do in these assays?
ADAM10 inh: 3.5; PLC-beta3 inh: -1.7; KLK7 zymogen act: 0.2; PLC-gamma1 inh: -1.9; ADAM17 inh: 0.4

What do the screens show for `O=c1c(-c2ccc(Cl)cc2)coc2c(CN3CCCCC3)c(O)ccc12`?
ADAM10 inh: inactive; PLC-beta3 inh: inactive; KLK7 zymogen act: 13.7*; PLC-gamma1 inh: inactive; ADAM17 inh: -177.7; proKLK7 act conf: 21.5*; EDANS-DABCYL int: 27.1*

What do the screens show for `COCCn1c(N)c(C(=O)NCC2CCCO2)c2nc3ccccc3nc21` (stereo not given)?
ADAM10 inh: inactive; PLC-beta3 inh: inactive; KLK7 zymogen act: 12.9*; PLC-gamma1 inh: inactive; ADAM17 inh: inactive; proKLK7 act conf: -143.1; EDANS-DABCYL int: -182.5

Results for CCCCCC(=O)Nc1ccc(Cl)cn1 ?
ADAM10 inh: 5.8; PLC-beta3 inh: 4.0; KLK7 zymogen act: -0.4; PLC-gamma1 inh: 4.8; ADAM17 inh: 0.0

How did CN1CC=C2C(C#N)=C(N)C(C#N)(C#N)C(c3ccsc3)C2C1 (stereo not given) do in these assays?
ADAM10 inh: -366.6; PLC-beta3 inh: -267.1; KLK7 zymogen act: 15.4*; PLC-gamma1 inh: -226.1; ADAM17 inh: -106.8; proKLK7 act conf: 56.9*; EDANS-DABCYL int: 54.6*

How did COc1ccc2c(c1)SCCC2=O do in these assays?
ADAM10 inh: -83.0; PLC-beta3 inh: -43.7; KLK7 zymogen act: -1.7; PLC-gamma1 inh: -32.4; ADAM17 inh: -33.4

What do the screens show for `CC(NC(=O)COc1ccc(S(=O)(=O)N2CCOCC2)cc1)c1ccccc1` (stereo not given)?
ADAM10 inh: -3.0; PLC-beta3 inh: -12.2; KLK7 zymogen act: 0.1; PLC-gamma1 inh: -0.8; ADAM17 inh: -3.9

How did CC1CC(Nc2cccc(O)c2)=CC(=O)O1 (stereo not given) do in these assays?
ADAM10 inh: inactive; PLC-beta3 inh: inactive; KLK7 zymogen act: 13.4*; PLC-gamma1 inh: -458.3; ADAM17 inh: -204.5; proKLK7 act conf: 0.8; EDANS-DABCYL int: 0.3

What do the screens show for `CCOc1ccccc1-c1cncc(NC)n1`?
ADAM10 inh: inactive; PLC-beta3 inh: -429.4; KLK7 zymogen act: 25.4*; PLC-gamma1 inh: -314.1; ADAM17 inh: inactive; proKLK7 act conf: 17.7*; EDANS-DABCYL int: 16.1*

Results for COc1cc(/C=C/C(=O)OCC(=O)Nc2ccc3c(c2)OCCO3)ccc1OCC#N ?
ADAM10 inh: -252.8; PLC-beta3 inh: -37.3; KLK7 zymogen act: 38.3*; PLC-gamma1 inh: -29.7; ADAM17 inh: -21.7; proKLK7 act conf: 128.1*; EDANS-DABCYL int: 110.1*

How did CCN(CC)C(=O)c1cc2c(=O)n3cccc(C)c3nc2n1C do in these assays?
ADAM10 inh: inactive; PLC-beta3 inh: inactive; KLK7 zymogen act: 22.4*; PLC-gamma1 inh: inactive; ADAM17 inh: -197.4; proKLK7 act conf: 15.0*; EDANS-DABCYL int: 20.8*

Results for O=C(Nc1ccc(F)c(Cl)c1)c1cc(C2CCCCN2C(=O)c2ccc3c(c2)CCO3)on1 (stereo not given) ?
ADAM10 inh: 2.3; PLC-beta3 inh: -3.2; KLK7 zymogen act: 0.3; PLC-gamma1 inh: -0.4; ADAM17 inh: 1.4

How did CC(=O)Oc1cc2oc(=O)cc(C)c2cc1OC(C)=O do in these assays?
ADAM10 inh: inactive; PLC-beta3 inh: inactive; KLK7 zymogen act: 68.1*; PLC-gamma1 inh: inactive; ADAM17 inh: inactive; proKLK7 act conf: 76.7*; EDANS-DABCYL int: 89.9*

What do the screens show for `CCOc1ccc(CCNC(=O)c2ccc3[nH]ccc3c2)cc1OCC`?
ADAM10 inh: -0.2; PLC-beta3 inh: 0.9; PLC-gamma1 inh: 0.9; ADAM17 inh: -3.0

What do the screens show for `COc1ccc(C2Nc3ccccc3C(=O)N2NS(=O)(=O)c2ccc(C)cc2)cc1` (stereo not given)?
ADAM10 inh: -218.1; PLC-beta3 inh: -185.2; KLK7 zymogen act: 16.1*; PLC-gamma1 inh: -166.4; ADAM17 inh: -74.3; proKLK7 act conf: 4.3; EDANS-DABCYL int: 5.6*

How did Nc1ccccc1/C=C/c1ccccc1N do in these assays?
ADAM10 inh: inactive; PLC-beta3 inh: inactive; KLK7 zymogen act: 84.7*; PLC-gamma1 inh: inactive; ADAM17 inh: inactive; proKLK7 act conf: 60.7*; EDANS-DABCYL int: 65.6*

What do the screens show for `O=C(Nc1cccc(C(F)(F)F)c1)OCCCN1CCC2(CCC(c3ccccc3)CC2)C1=O` (stereo not given)?
ADAM10 inh: 14.5; PLC-beta3 inh: 1.4; KLK7 zymogen act: 0.1; PLC-gamma1 inh: 4.6; ADAM17 inh: 6.9

Results for CNc1cnc(-c2ccc(C(=O)N3CCOCC3)cc2)cn1 ?
ADAM10 inh: inactive; PLC-beta3 inh: -384.8; KLK7 zymogen act: 20.3*; PLC-gamma1 inh: -320.1; ADAM17 inh: inactive; proKLK7 act conf: 19.8*; EDANS-DABCYL int: 22.0*
